Results filed as inconclusive are left out. A number with no mark means an inactive call. The source made the active and inactive calls. Calls follow the shape of the dose curve; as a rule, active = well fitted cell-killing curve with a large enough effect; inconclusive = small, poorly fitted or top-dose-only effect; inactive = no such curve, though single readings can be large or run the other way.
Test: qHTS of pediatric cancer cell lines to identify multiple opportunities for drug repurposing: Primary screen for OHS-50 cells (AID 1347103); also: nearly all actives have a fitted effect of over 40% in size
Settings: OHS-50 osteosarcoma viability, CellTiter-Glo luminescence, 48 h; series mostly up to 57.3 µM; activity change, negative = cytotoxic: at the top concentration
Source text: Drug repurposing or repositioning has been offered as a strategy for drug development in oncology programs. This approach has special potential for childhood cancers and other rare or orphan diseases, where the expected return on new drug development has been a disincentive to pharmaceuticals.
In this project we exploit the poly-pharmacology of drugs to discover new indications via phenotypic screening of a panel of 19 well-characterized cell lines derived from solid tumors seen in children and adolescents. The goal is to identify approved drugs with previously unrecognized anticancer properties that has the potential to reveal new mechanisms and biological processes involved in carcinogenesis or drug resistance. We employed a titration-based paradigm (quantitative high-throughput screening or qHTS), where all compounds were tested at multiple concentrations for their effect on cell viability. Concentration-response curves (CRCs) were derived directly from the primary screen, and both potency and efficacy values were used to identify compounds with robust bioactivity profiles. We screened the NIH Chemical Genomics Center (NCGC) Pharmaceutical Collection (NPC) and Mechanism Interrogation Plate (MIPE) small molecule collections of approved and investigational compounds against these cell lines; and measured metabolically active cells after 48 hours of compound treatment as a proxy for cell viability.
Assay Submitter: Nathalia J. Martinez, National Center for Advancing Translational Sciences, National Institutes of Health, Rockville, MD, USA; email: natalia.martinez@nih.gov
[1] Shen, M et al. Quantitative high-throughput phenotypic screening of pediatric cancer cell lines identifies multiple opportunities for drug repurposing. Oncotarget 2017 Dec 19;9(4):4758-4772. PMID 29435139.
The cells were obtained from University of North Carolina (UNC), Pediatric Preclinical Testing Program (PPT), and Coriell Institute (CI).
qHTS cell viability assay:
Cells were assayed in growth media at a density of 500-1,000 cells/well. Five microliters of cells were dispensed into 1,536-well, white, solid-bottom, TC-treated plates (Greiner Bio One) using a multidrop dispenser and incubated at 37 degrees C, 5% CO2, under a humidified atmosphere for 5 hours. Twenty-three nanoliters of compounds and controls (neutral control DMSO or positive control bortezomib at final concentration of 2.3 µM) were subsequently transferred by Kalypsys pintool. For primary screens, the MIPE collection was tested at 11-point dilutions (final concentrations range from 0.78 nM to 46 µM) and the NPC collection at 8-point dilutions (final concentrations range from 0.59 nM to 46 µM). Compounds tested in follow-up screens were assayed at 11-point dilutions. Cells were incubated for 48 hours, followed by addition of 3 µL of CellTiter-Glo (Promega). After a 15 min incubation at room temperature, samples were analyzed for luminescence intensity using a ViewLux High-throughput CCD imager equipped with clear filters.
Potency is read from the fitted curve at half-maximal effect.

Row | SMILES | Potency | activity change, negative = cytotoxic [%]
1 | Cc1ccc(-c2ncn(-c3ccc(Nc4nccc(-c5cccc(N6CCOCC6)c5)n4)cc3)n2)cn1 | 217 nM (active) | 
2 | CC[C@@H]1C(=O)N(C)c2cnc(Nc3ccc(C(=O)NC4CCN(C)CC4)cc3OC)nc2N1C1CCCC1 | 54.4 nM (active) | 
3 | Cc1cc(C(=O)N2CCN(c3cccc(Cl)c3)CC2)n(-c2ccccc2)n1 | 1370 nM (active) | 
4 | Cc1[nH]c2ccccc2c1CCNCc1ccc(C=CC(=O)NO)cc1 | 153 nM (active) | 
5 | COCCn1c2c([n+](Cc3cnccn3)c1C)C(=O)c1ccccc1C2=O | 15.3 nM (active) | 
6 | CCn1nnc2c(N3CCOCC3)nc(-c3ccc(NC(=O)Nc4ccc(C(=O)N5CCN(C)CC5)cc4)cc3)nc21 | 27.3 nM (active) | 
7 | Cn1c2cc(S(C)=O)sc2c2cnn(Cc3cccc(N)c3)c(=O)c21 (stereo not given) |  | -16.1
8 | O=C(CCCCCCNC(=O)c1cnc(N(c2ccccc2)c2ccccc2)nc1)NO | 6850 nM (active) | 
9 | CCCCc1nc2cc(C=CC(=O)NO)ccc2n1CCN(CC)CC | 153 nM (active) | 
10 | Cc1c(C)n(Cc2ccc(-c3ccccc3C(=O)O)cc2)c2ccc(C(=O)N[C@@H](C)c3ccc([N+](=O)[O-])cc3)cc12 | 2730 nM (active) | 
11 | O=c1c2ccccc2nc2n1CCc1c-2[nH]c2ccccc12 |  | -27
12 | COc1c(OCCCN2CCOCC2)ccc2c3n(c(=NC(=O)c4cnc(N)nc4)nc12)CCN3 | 21.1 nM (active) | 
13 | CC(O)C1C(=O)N2C(C(=O)O)=C(SC3CNC(C(=O)N(C)C)C3)C(C)C12 (stereo not given) |  | 11.3
14 | CNC(=O)CN1CCC(Oc2cc3c(Nc4cccc(Cl)c4F)ncnc3cc2OC)CC1 | 1 nM (active) | 
15 | COc1cc2c(Oc3ccc(NC(=O)C4(C(=O)Nc5ccc(F)cc5)CC4)cc3F)ccnc2cc1OCCCN1CCOCC1 | 385 nM (active) | 
16 | CN1CCN(Cc2ccc(NC(=O)Nc3ccc(Oc4cc(NC(=O)C5CC5)ncn4)cc3)cc2C(F)(F)F)CC1 | 485 nM (active) | 
17 | CN[C@H]1CCc2cc(OC)c(OC)c(OC)c2-c2ccc(OC)c(=O)cc21 | 1.5 nM (active) | 
18 | Nc1ncnc2c1c(-c1cnc3[nH]ccc3c1)nn2C1CCCC1 | 68.5 nM (active) | 
19 | O=C1CCC[C@@H]2[C@H]3CCC[N+]4([O-])CCC[C@@H](CN12)[C@@H]34 (stereo not given in full) |  | -5.56
20 | Nc1nccc(Oc2ccc(NC(=O)c3c[nH]cc(-c4ccc(F)cc4)c3=O)cc2F)c1Cl | 7690 nM (active) | 

Row | SMILES | Potency | activity change, negative = cytotoxic [%]
21 | Cc1ccc(C(=O)Nc2ccc(CN3CCN(C)CC3)c(C(F)(F)F)c2)cc1C#Cc1cnc2cccnn12 | 1090 nM (active) | 
22 | COC(=O)[C@]12CCC(C)(C)C[C@@H]1[C@@H]1C(=O)C=C3[C@@]4(C)C=C(C#N)C(=O)C(C)(C)[C@@H]4CC[C@@]3(C)[C@]1(C)CC2 | 685 nM (active) | 
23 | O=C(Nc1ncc(-c2cc(C(F)F)nn2-c2c(Cl)cccc2Cl)s1)C1CC1 | 432 nM (active) | 
24 | C#Cc1cccc(Nc2ncnc3cc(OC)c(OCCCCCCC(=O)NO)cc23)c1 | 485 nM (active) | 
25 | c1nc2nc(Nc3ccc(N4CCOCC4)cc3)nc(NC3CCCCC3)c2[nH]1 | 2170 nM (active) | 
26 | C=CC(=O)Nc1cc2c(Nc3ccc(F)c(Cl)c3)ncnc2cc1C#CC(C)(C)N1CCN(C)CC1 | 3850 nM (active) | 
27 | C[C@@]12O[C@@H](C[C@]1(O)CO)n1c3ccccc3c3c4c(c5c6ccccc6n2c5c31)CNC4=O | 217 nM (active) | 
28 | Fc1cc(-c2cccc3ncc(-c4cnn(C5CCNCC5)c4)nc23)cc(F)c1CN1CCOCC1 | 19300 nM (active) | 
29 | C[C@]1(CO)CN(c2cc(C(=O)Nc3ccc4c(c3)-c3c(c(C(N)=O)nn3-c3ccc(F)cc3)CC4)c(Cl)cn2)C[C@@]1(C)CO | 10900 nM (active) | 
30 | CC1COC2(CCN(c3nc(=O)c4cc(C(F)(F)F)cc([N+](=O)[O-])c4s3)CC2)O1 (stereo not given) |  | 24.1
31 | O=C(NCCS(=O)(=O)c1ccc(C(F)(F)F)cn1)c1ccc(Cl)cc1 |  | 6.09
32 | CC(C)(C)c1cnc(CSc2cnc(NC(=O)C3CCNCC3)s2)o1 | 273 nM (active) | 
33 | Cn1cc(-c2ccncc2)c(-c2ccc(OCc3ccc4ccccc4n3)cc2)n1 | 3060 nM (active) | 
34 | Cc1cccc(C=NNc2cc(N3CCOCC3)nc(OCCc3ccccn3)n2)c1 | 24300 nM (active) | 
35 | COc1cc(C)c(Sc2cnc(NC(=O)c3ccc(CNC(C)C(C)C)cc3)s2)cc1C(=O)N1CCN(C(C)=O)CC1 (stereo not given) | 2430 nM (active) | 
36 | Cc1cc(Nc2cc(CN3CCOCC3)c3nc(C)c(Cc4ccc(Cl)cc4F)n3n2)n[nH]1 | 27300 nM (active) | 
37 | COc1ccc(F)c(F)c1C(=O)c1cnc(NC2CCN(S(C)(=O)=O)CC2)nc1N | 3060 nM (active) | 
38 | CC(C)(O)c1cc2nc(-c3cnc(N)nc3)nc(N3CCOCC3)c2s1 | 30.6 nM (active) | 
39 | COc1cc(C(=O)N2CCC(N3CCN(C)CC3)CC2)ccc1Nc1ncc2c(n1)N(C)c1ccccc1C(=O)N2C | 7690 nM (active) | 
40 | CC(=O)Nc1sc2c(c1-c1nc3ccccc3s1)CNC2 | 24300 nM (active) | 

— PubChem BioAssay (NCATS)
